Test results published in PubChem BioAssay (NCI).
Compounds without any hit were thinned out: in the full panel of roughly 79,000, 15% have a hit. Cut-off read from the data, not from the text of the source: active = growth inhibition above about 70%; inactive = the rest.

Tests used:
[1] = NCI Yeast Anticancer Drug Screen. Data for the rad50 strain (AID 155);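 note: 0% = growth of vehicle-only cultures of the same strain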; details: S. cerevisiae rad50 strain growth inhibition; at 50.0 µM; stronger effect = higher value
Method in brief: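 Growth of the mutant yeast was measured after compound exposure and referenced to vehicle-treated cultures.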

[2] = NCI Yeast Anticancer Drug Screen. Data for the mec2-1 strain (AID 157); details: S. cerevisiae mec2-1 strain, at 50.0 µM, stronger effect = higher value
Method in brief: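 Using mec2-1 yeast: add compound, measure growth, express inhibition versus vehicle-treated cultures.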

[3] = NCI Yeast Anticancer Drug Screen. Data for the sgs1 mgt1 strain (AID 161);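 note: 0% = growth of cultures given vehicle only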; details: S. cerevisiae sgs1 mgt1 strain, at 50.0 µM, stronger effect = higher value
Method in brief: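 Compounds are added to genetically altered yeast, and growth is compared with cultures given vehicle alone to give percent inhibition.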

[4] = NCI Yeast Anticancer Drug Screen. Data for the cln2 rad14 strain (AID 165);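 note: 0% = growth equal to vehicle treated cultures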; details: S. cerevisiae cln2 rad14 strain, at 50.0 µM, stronger effect = higher value
Method in brief: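 Yeast strain cln2 rad14, bearing defects in cell cycle control and DNA repair, serves as the test system; values reflect growth inhibition compared with vehicle.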

[5] = NCI Yeast Anticancer Drug Screen. Data for the bub3 strain (AID 167); details: S. cerevisiae bub3 mutant strain, at 50.0 µM, stronger effect = higher value
Method in brief: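 Whole-cell yeast assay. The mutant strain was incubated with compounds, and growth inhibition was determined by comparison with vehicle-treated cells.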

[6] = NCI Yeast Anticancer Drug Screen. Data for the mlh1 rad18 strain (AID 175); details: S. cerevisiae mlh1 rad18 strain growth inhibition; at 50.0 µM; stronger effect = higher value
Method in brief: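 Steps: expose repair-defective yeast to compound; measure growth; express inhibition against vehicle-treated controls.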

Measured: growth inhibition

NC(=S)N/N=C/c1ccco1
inactive: [1] -26.2% | [2] -11.3% | [3] -18.3% | [4] -67.2% | [5] -23.9% | [6] -8.2%

N#CCCNC1CCCCC1
inactive: [1] 2.95% | [2] 4% | [3] 2.5% | [4] -14.3% | [5] 0.85% | [6] -0.25%

c1ccc(N2CCCC2(c2ccccc2)c2ccccc2)cc1
inactive: [1] 29.1% | [2] 11.3% | [3] 47.1% | [4] -11.8% | [5] 22.9% | [6] 28.4%

Cc1ccc(OCC2OC(n3cnc4nc(Nc5ccc(Cl)c(Cl)c5)nc(Cl)c43)CC2Oc2ccc(C)cc2)cc1 (stereo not given)
inactive: [1] 6.9% | [2] 10.8% | [3] -40.2% | [4] 14.1% | [5] -20.3% | [6] -33%

O=C(O)/C(=C/C=C/c1ccccc1)c1csc(-c2nc(/C(=C\C=C\c3ccccc3)C(=O)O)cs2)n1
inactive: [1] 22% | [2] 13.3% | [3] 19.4% | [4] 16.9% | [5] 19.1% | [6] 9.15%

CCCCCCCCCCCCS(=O)(=O)CCC(=O)c1ccco1
inactive: [1] 29.4% | [2] 20.1% | [3] -6.8% | [4] 9.3% | [5] 6.55% | [6] 7.6%

COc1ccc(N=Nc2c(C)c(C#N)c(=S)n(C3OC(CO)C(O)C(O)C3O)c2C)cc1 (stereo not given)
inactive: [1] 16.1% | [2] 14.1% | [3] 46.6% | [4] 7.9% | [5] 28.1% | [6] 21.7%

O=C(COc1ccc(Cl)cc1Cl)Nc1c(Cl)cc(Cl)cc1Cl
inactive: [1] 6.7% | [2] 7.6% | [3] -6.45% | [4] 2% | [5] -4.8% | [6] 19.6%

CC1CCOCCCOC(=O)CCOCCC(=O)OCCCOCCCOC(=O)CCOCCC(=O)O1 (stereo not given)
inactive: [1] 0.7% | [2] 2.4% | [3] 5% | [4] 15.9% | [5] -5.95% | [6] -4.45%

C=CCOC(=O)Oc1ccc(Cl)cc1Cl
inactive: [1] 9.75% | [2] 0.3% | [3] 3.3% | [4] -10.3% | [5] 21.4% | [6] 18.5%

COC(=O)CCC(=O)C(CC(=O)OC)C(=O)CCC(=O)NCCc1ccccc1 (stereo not given)
inactive: [1] -30.1% | [2] -21.9% | [3] -41.5% | [4] 2.4% | [5] -24.2% | [6] -31.4%

O=C1c2cccc3cc([N+](=O)[O-])cc(c23)C(=O)N1Cc1ccco1
inactive: [1] 24.6% | [2] 8.85% | [3] 32.2% | [4] 16.8% | [5] 7.65% | [6] 0.95%

CCOC1(OCC)C(=O)N(c2ccc(Cl)c(Cl)c2)C(=O)N1c1ccc(Cl)c(Cl)c1
inactive: [1] 39.2% | [2] 1.4% | [3] -5.6% | [4] 7.5% | [5] -3.65% | [6] -0.45%

Cc1cc(=O)c2cc([N+](=O)[O-])ccc2[nH]1
inactive: [1] 6.05% | [2] 6.35% | [3] -9.7% | [4] -5.95% | [5] 5.85% | [6] -2.65%

Cn1c(=O)c2ccccc2[n+]2c(-c3cccc([N+](=O)[O-])c3)csc12
inactive: [1] -3.9% | [2] -15.3% | [3] 41.5% | [4] 25.6% | [5] -8.85% | [6] -9%

O=C(O)/C(=C(\CO)c1ccccc1)c1ccccc1
inactive: [1] 7.15% | [2] 9.25% | [3] 11% | [4] 24.4% | [5] 3.25% | [6] 26.7%

CCCCCCCCCCCCSCCSCCC
inactive: [1] -19.1% | [2] -10.7% | [3] 1% | [4] -14.6% | [5] -7.35% | [6] 4.5%

CCCCCCCCCCCCCCCCCC(=O)OCC1CO1 (stereo not given)
inactive: [1] 23.2% | [2] 10.3% | [3] 21.6% | [4] 13.2% | [5] 18.9% | [6] 21.1%

O=C(c1ccccc1)C(O)(Cc1ccccc1)c1ccccc1 (stereo not given)
inactive: [1] 1.9% | [2] 17.2% | [3] 20.8% | [4] 22.8% | [5] 14.4% | [6] 12%

Cc1ccc(C(=O)N2CCCCC2)cc1N=NN(C)C
inactive: [1] 0.05% | [2] -25.5% | [3] -25.6% | [4] 14.3% | [5] -17.6% | [6] -21.1%

Nc1ncccc1C(=O)O
inactive: [1] 2.55% | [2] -1.05% | [3] -2.8% | [4] -12.1% | [5] -0.35% | [6] -3.05%

CC/C(C)=N\NC(=O)CC(=O)N/N=C(/C)CC
inactive: [1] -8.35% | [2] 1.45% | [3] -7% | [4] -61.6% | [5] -4% | [6] -17.1%

CC(C)(C)C(=O)C(C(=O)c1ccccc1)C(=O)C(C)(C)C
inactive: [1] -4.65% | [2] -16.4% | [3] 19.9% | [4] 6.85% | [5] 9.8% | [6] -30.2%

N#CC(OC(=O)c1cccc(C(=O)OC(C#N)(C(F)(F)F)C(F)(F)F)c1Sc1ccccc1)(C(F)(F)F)C(F)(F)F
inactive: [1] 27% | [2] 13.8% | [3] -10.1% | [4] -7.8% | [5] 7.55% | [6] -1.3%

O=C(N/N=C\c1cccc2c([N+](=O)[O-])cccc12)Nc1ccccc1
inactive: [1] -30.6% | [2] -0.45% | [3] -21.9% | [4] 2.6% | [5] -16.6% | [6] -31.6%

Cc1cc(=O)n2ccnc2[nH]1
inactive: [1] 24.2% | [2] 11.3% | [3] 6.2% | [4] 19.1% | [5] 9.65% | [6] 20.1%

O=C(Nc1cc([N+](=O)[O-])ccc1Cl)c1ccc(F)cc1
inactive: [1] 13.2% | [2] 6.4% | [3] 14.6% | [4] 17.8% | [5] 28.9% | [6] 19.8%

CN(C)c1ccc(/C=N/NC=O)c(Cl)c1
inactive: [1] 0.15% | [2] 8.25% | [3] -0.6% | [4] 11.3% | [5] -0.65% | [6] -15.3%

Cc1ccc(Cc2ccccc2C(=O)O)cc1
inactive: [1] -5.95% | [2] 1.55% | [3] -2.3% | [4] -42.9% | [5] -2.45% | [6] -6.05%

N=c1nc2n(cc1F)C1OC(CO)C(O)C1O2 (stereo not given)
inactive: [1] -18.1% | [2] 7.7% | [3] 15.3% | [4] -37.3% | [5] -0.1% | [6] -8%

N#C/C(=N\N=C(/C#N)c1ccc(Cl)cc1)c1ccc(Cl)cc1
inactive: [1] -5.8% | [2] -1.85% | [3] -5.5% | [4] -6.4% | [5] -4.25% | [6] -5.15%

CC(=O)C1C(=O)C(=O)N(c2ccccc2C)C1=O (stereo not given)
inactive: [1] -25.6% | [2] -20.6% | [3] -13.8% | [4] 9.45% | [5] -24.9% | [6] -25.4%

O=c1[nH]cc(S)c(=O)[nH]1
inactive: [1] 15.8% | [2] -28.4% | [3] -15.4% | [4] -9.35% | [5] -9.7% | [6] -0.35%

COC(=O)C1OC1c1ccncc1 (stereo not given)
inactive: [1] 19.1% | [2] 6.15% | [3] 32.3% | [4] 5.3% | [5] 0.1% | [6] 5.5%

CCN(CC)COC(=O)C(C)(C)C
inactive: [1] -13.1% | [2] 10.6% | [3] -12.9% | [4] -35% | [5] -9.25% | [6] -4.2%

O=c1c(Br)nn(C(c2ccccc2)c2ccccc2)c(=O)n1C(c1ccccc1)c1ccccc1
inactive: [1] 23.1% | [2] 2.25% | [3] 10.1% | [4] 15.8% | [5] 3.6% | [6] 13.1%

Cc1ccc(S(=O)(=O)CC(=O)CC(=O)C(=O)Nc2ccc(C)cc2C)cc1
inactive: [1] 2.15% | [2] -9.2% | [3] -21.1% | [4] 2% | [5] -8.55% | [6] 12.8%

O=C(O)C#Cc1cccnc1
inactive: [1] -10.9% | [2] -14% | [3] 0.75% | [4] 6% | [5] -3.4% | [6] -16.9%

Cc1cc2oc(=O)[nH]c(=S)c2c(C)c1C
inactive: [1] -47.7% | [2] -19.2% | [3] -35.2% | [4] 2.45% | [5] -59.5% | [6] -36.6%

Cc1ccc(O)cc1C=C(Cl)Cl
inactive: [1] 18.6% | [2] 0.25% | [3] 35.6% | [4] 22.8% | [5] -0.3% | [6] 11.4%
